Measured values reported in PubChem BioAssay (EPA / NIEHS).
Calls of active or inactive are those of the source. The calls were made as follows: active = hit-call score of the fitted dose curve at least 0.9, where 1 is the maximum; inactive = score below 0.9.

How the values were obtained:
[1] = ATG_CRE_CIS: Attagene CIS-FACTORIAL HepG2 Assay for human cAMP Responsive Element (CRE) binding protein 3 (AID 2282926); conditions: HepG2 CRE cis-reporter, Attagene multiplexed mRNA; actives raise or lower the signal
Summary of the method: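 Human liver HepG2, transient MRTU transfection, 24 h compound exposure. Total RNA → oligo(dT) RT → PCR → 6-FAM primer extension → HpaI cut → CE. Activity called both directions vs DMSO.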

[2] = target: CCAAT/enhancer-binding protein beta (Homo sapiens) (UniProt P17676); assay: ATG_C_EBP_CIS: Attagene CIS-FACTORIAL HepG2 Assay for human CCAAT/Enhancer Binding Protein (C/EBP) beta (AID 2282927); conditions: HepG2 Attagene cis-factorial transcription factor reporter; actives raise or lower the signal
Summary of the method: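 Chemical-treated HepG2 cells (24 h) bearing cis-regulated reporter constructs were processed for total RNA, then reverse transcription, PCR amplification, fluorescent primer extension and fragment analysis; gain- and loss-of-signal were fitted against DMSO.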

[3] = ATG_CMV_CIS: Attagene CIS-FACTORIAL HepG2 Assay for human CMV (Internal Marker) (AID 2282928); conditions: HepG2 CMV promoter reporter, transcription factor profiling; actives raise or lower the signal;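 also: endpoint acts as a background internal control marker rather than a target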
Summary of the method: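 HepG2 cells transiently transfected with multiple cis-regulated reporter units; 24 h compound exposure. Reporter mRNA quantified by RT-PCR, 6-FAM primer-extension labeling, HpaI digestion and capillary electrophoresis; bidirectional fitting against DMSO baseline.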

[4] = ATG_DR4_LXR_CIS: Attagene CIS-FACTORIAL HepG2 Assay for human Liver X Receptor (LXR), DR4 submotif (AID 2282929); conditions: HepG2 Attagene DR4 cis-reporter, mRNA transcription; actives raise or lower the signal
Summary of the method: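 Measures endogenous transcription factor activity via a DR4-driven reporter transcript in human HepG2 cells. Compounds incubated 24 h; mRNA quantified by RT-PCR and capillary electrophoresis, analysed as gain or loss of signal versus DMSO.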

[5] = target: Aryl hydrocarbon receptor (Homo sapiens) (UniProt P35869); assay: ATG_Ahr_CIS: Attagene CIS-FACTORIAL HepG2 Assay for human Aryl Hydrocarbon Receptor (Ahr) (AID 2282930); conditions: HepG2 AhR cis-factorial reporter transcription; actives raise or lower the signal
Summary of the method: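 Following 24 h of chemical dosing, transfected HepG2 liver cells with cis-driven reporter units were lysed for RNA; reporter mRNA was quantified via RT-PCR and capillary electrophoresis, and responses fitted bidirectionally from DMSO.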

[6] = ATG_AP_1_CIS: Attagene CIS-FACTORIAL HepG2 Assay for human Activator Protein 1 (AP-1) (AID 2282931); conditions: HepG2 Attagene cis-factorial AP-1 reporter mRNA; actives raise or lower the signal
Summary of the method: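 Bidirectional concentration-response fitting against DMSO controls. Underlying signal: reporter mRNA from cis-promoter constructs in transiently transfected HepG2, measured after 24 h by RT-PCR and capillary electrophoresis.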

[7] = ATG_AP_2_CIS: Attagene CIS-FACTORIAL HepG2 Assay for human Activator Protein 2 (AP-2) (AID 2282932); conditions: HepG2 AP-2 cis-reporter, Attagene transcription factor profiling; actives raise or lower the signal
Summary of the method: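 Bidirectional curve fitting against DMSO was applied to reporter mRNA signals from HepG2 cells 24 h after dosing. Cis-promoter reporter units, transiently transfected, were read by RT-PCR plus capillary electrophoresis.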

[8] = ATG_BRE_CIS: Attagene CIS-FACTORIAL HepG2 Assay for human Bone Morphogenetic Protein (BMP) Response Element (BRE) (AID 2282933); conditions: HepG2 BMP response element reporter, Attagene transcription factor profiling; actives raise or lower the signal
Summary of the method: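 HepG2 cells transiently transfected with CIS reporter units (endogenous TF activity, BMP response element), dosed 24 h. Reporter mRNA quantified by RT-PCR, fluorescent labelling and capillary electrophoresis; bidirectional fit vs DMSO baseline.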

[9] = target: Retinoic acid receptor alpha (Homo sapiens) (UniProt P10276); assay: ATG_DR5_RAR_CIS: Attagene CIS-FACTORIAL HepG2 Assay for human Retinoic Acid Receptor Alpha (RARE), DR5 submotif (AID 2282934); conditions: HepG2 Attagene cis-factorial RARE DR5 reporter, mRNA; actives raise or lower the signal;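 as to AC50: reporter responds to endogenous RAR alpha beta and gamma in HepG2 not RARA alone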
Summary of the method: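 Transfected HepG2 reporter cells are exposed to chemicals for 24 h. Then RNA is extracted and the DR5 element reporter transcript is measured by RT-PCR and capillary electrophoresis, with bidirectional curve fitting relative to DMSO.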

[10] = target: Transcription factor E2F1 (Homo sapiens) (UniProt Q01094); assay: ATG_E2F_CIS: Attagene CIS-FACTORIAL HepG2 Assay for human E2F Transcription Factor 1 (AID 2282935); conditions: HepG2 Attagene cis-reporter, E2F reporter RNA transcripts; actives raise or lower the signal
Summary of the method: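 Multiplexed cis-reporter assay: HepG2, transient transfection, 24 h dosing, mRNA quantitation by labeled RT-PCR and CE.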

[11] = ATG_E_Box_CIS: Attagene CIS-FACTORIAL HepG2 Assay for human Enhancer Box (E-box) (AID 2282936); conditions: HepG2 E-box cis-reporter transcription, actives raise or lower the signal
Summary of the method: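 Multiplexed CIS reporter system in transiently transfected HepG2 cells measures native transcription factor activity. Reporter RNA after 24 h exposure is profiled by RT-PCR-capillary electrophoresis.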

[12] = ATG_M_61_CIS: Attagene CIS-FACTORIAL HepG2 Assay for M61 Transcription Factor (Internal Marker) (AID 2282937); conditions: HepG2 Attagene CIS-FACTORIAL M61 internal marker reporter; actives raise or lower the signal
Summary of the method: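 Fluorescence from labelled cDNA fragments, separated by capillary electrophoresis, quantifies reporter induction. HepG2 cells bearing transiently transfected cis-promoter MRTUs were incubated with test chemical for 24 h; DMSO defined baseline for gain/loss fitting.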

[13] = ATG_EGR_CIS: Attagene CIS-FACTORIAL HepG2 Assay for human Early Growth Response 1 (EGR1) (AID 2282938); conditions: HepG2 Attagene CIS-FACTORIAL EGR reporter mRNA; actives raise or lower the signal
Summary of the method: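 Cell-based multiplex transcription assay: HepG2 carrying transfected cis-element reporter units, 24 h chemical treatment. Fluorescence from capillary electrophoresis of RT-PCR products gives mRNA levels; fitting is bidirectional relative to DMSO.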

[14] = ATG_M_19_CIS: Attagene CIS-FACTORIAL HepG2 Assay for M19 Transcription Factor (Internal Marker) (AID 2282939); conditions: HepG2 Attagene CIS-FACTORIAL M19 internal marker reporter; actives raise or lower the signal
Summary of the method: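 HepG2 cells transiently transfected with cis-regulated multiplexed reporter units, dosed 24 h. Reporter mRNA quantified by RT-PCR and capillary electrophoresis; internal background marker fitted bidirectionally versus DMSO.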

[15] = ATG_ERE_CIS: Attagene CIS-FACTORIAL HepG2 Assay for Estrogen Response Element (ERE) (AID 2282940); conditions: HepG2 ERE cis-reporter, Attagene RNA transcript; actives raise or lower the signal
Summary of the method: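 HepG2 cells transiently transfected with multiplexed cis-element reporter units, measuring endogenous transcription factor activity; ERE reporter mRNA quantified after 24 h exposure by RT-PCR, fluorescent labelling, HpaI digestion and capillary electrophoresis. Bidirectional change versus DMSO.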

[16] = ATG_Ets_CIS: Attagene CIS-FACTORIAL HepG2 Assay for human Erythroblast Transformation Specific (ETS) (AID 2282941); conditions: HepG2 ETS cis-reporter transcription, actives raise or lower the signal
Summary of the method: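 HepG2 cells transiently transfected with cis-promoter reporter transcription units were dosed for 24 h; reporter mRNA was measured by RT-PCR, 6-FAM primer extension, HpaI digestion and capillary electrophoresis, with bidirectional fitting against DMSO baseline.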

[17] = target: Hepatocyte nuclear factor 3-beta (Homo sapiens) (UniProt Q9Y261); assay: ATG_FoxA2_CIS: Attagene CIS-FACTORIAL HepG2 Assay for human Forkhead box A2 (FOXA2) (AID 2282942); conditions: HepG2 cis-reporter transcription factor activity, 24 h; actives raise or lower the signal
Summary of the method: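 In transiently transfected human HepG2 cells, promoter-driven reporter mRNA levels after 24 h chemical exposure are determined via RT-PCR with capillary electrophoresis. DMSO serves as baseline for bidirectional fitting.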

[18] = ATG_FoxO_CIS: Attagene CIS-FACTORIAL HepG2 Assay for human Forkhead box O (FoxO) (AID 2282943); conditions: HepG2 Attagene cis-reporter, FoxO element, mRNA; actives raise or lower the signal
Summary of the method: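 24 h chemical exposure, HepG2 with transient cis-MRTU transfection. RNA extraction, oligo(dT) RT, reporter-specific PCR, primer-extension labelling, HpaI digestion, CE fragment analysis; bidirectional fit, DMSO baseline.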

[19] = ATG_GATA_CIS: Attagene CIS-FACTORIAL HepG2 Assay for human GATA Binding Protein (AID 2282944); conditions: HepG2 GATA cis-element reporter, Attagene multiplex mRNA; actives raise or lower the signal
Summary of the method: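 HepG2 cells transiently transfected with multiplexed cis-element reporter units measure endogenous GATA activity; after 24 h compound exposure, reporter mRNA quantified by RT-PCR and capillary electrophoresis. Changes fitted in both directions vs DMSO.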

[20] = ATG_GLI_CIS: Attagene CIS-FACTORIAL HepG2 Assay for human Zinc Finger Protein GLI1 (AID 2282945); conditions: HepG2, Attagene cis-factorial reporter mRNA, GLI element; actives raise or lower the signal
Summary of the method: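 HepG2 cells transiently transfected with cis-promoter multiplexed reporter units report endogenous transcription factor activity. After 24 h chemical exposure, reporter mRNA was quantified by RT-PCR, 6-FAM labelling, HpaI digestion and capillary electrophoresis, with bidirectional fitting against DMSO.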

Measured: AC50

Aryl hydrocarbon receptor (Homo sapiens), sequence (P35869 whole entry, looked up): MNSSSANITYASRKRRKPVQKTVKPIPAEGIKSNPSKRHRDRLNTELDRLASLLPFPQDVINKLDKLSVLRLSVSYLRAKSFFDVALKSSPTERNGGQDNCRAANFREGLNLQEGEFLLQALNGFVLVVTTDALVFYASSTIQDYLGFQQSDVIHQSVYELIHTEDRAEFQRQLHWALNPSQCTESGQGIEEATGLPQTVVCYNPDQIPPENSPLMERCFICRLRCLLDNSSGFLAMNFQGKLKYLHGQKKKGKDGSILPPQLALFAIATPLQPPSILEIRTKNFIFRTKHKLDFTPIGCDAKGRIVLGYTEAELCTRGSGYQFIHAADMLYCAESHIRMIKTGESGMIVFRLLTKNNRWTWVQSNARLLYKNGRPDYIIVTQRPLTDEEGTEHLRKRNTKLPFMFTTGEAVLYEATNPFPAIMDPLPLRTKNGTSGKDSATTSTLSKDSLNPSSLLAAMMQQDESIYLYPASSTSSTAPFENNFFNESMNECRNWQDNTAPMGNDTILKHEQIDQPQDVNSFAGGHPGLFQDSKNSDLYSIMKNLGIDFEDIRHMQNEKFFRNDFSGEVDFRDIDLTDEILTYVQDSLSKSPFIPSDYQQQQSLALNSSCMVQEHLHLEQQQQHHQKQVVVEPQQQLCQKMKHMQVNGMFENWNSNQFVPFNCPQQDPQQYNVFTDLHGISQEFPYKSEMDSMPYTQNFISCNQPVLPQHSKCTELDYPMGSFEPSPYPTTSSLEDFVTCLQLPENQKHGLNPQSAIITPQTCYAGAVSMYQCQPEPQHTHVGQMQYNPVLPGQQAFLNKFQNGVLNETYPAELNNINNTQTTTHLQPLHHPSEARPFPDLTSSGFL
CCAAT/enhancer-binding protein beta (Homo sapiens), sequence (P17676 whole entry, looked up, the tested form may be a part): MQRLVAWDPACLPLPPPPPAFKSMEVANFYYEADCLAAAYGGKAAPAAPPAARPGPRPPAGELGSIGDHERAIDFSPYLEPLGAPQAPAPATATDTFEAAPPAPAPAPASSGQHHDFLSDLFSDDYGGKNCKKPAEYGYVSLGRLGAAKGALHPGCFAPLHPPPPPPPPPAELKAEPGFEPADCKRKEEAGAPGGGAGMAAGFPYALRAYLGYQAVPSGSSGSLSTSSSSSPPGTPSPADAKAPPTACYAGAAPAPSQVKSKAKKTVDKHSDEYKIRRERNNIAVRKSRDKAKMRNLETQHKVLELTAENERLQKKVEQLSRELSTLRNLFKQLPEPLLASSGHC
Hepatocyte nuclear factor 3-beta (Homo sapiens), sequence (Q9Y261 whole entry, looked up): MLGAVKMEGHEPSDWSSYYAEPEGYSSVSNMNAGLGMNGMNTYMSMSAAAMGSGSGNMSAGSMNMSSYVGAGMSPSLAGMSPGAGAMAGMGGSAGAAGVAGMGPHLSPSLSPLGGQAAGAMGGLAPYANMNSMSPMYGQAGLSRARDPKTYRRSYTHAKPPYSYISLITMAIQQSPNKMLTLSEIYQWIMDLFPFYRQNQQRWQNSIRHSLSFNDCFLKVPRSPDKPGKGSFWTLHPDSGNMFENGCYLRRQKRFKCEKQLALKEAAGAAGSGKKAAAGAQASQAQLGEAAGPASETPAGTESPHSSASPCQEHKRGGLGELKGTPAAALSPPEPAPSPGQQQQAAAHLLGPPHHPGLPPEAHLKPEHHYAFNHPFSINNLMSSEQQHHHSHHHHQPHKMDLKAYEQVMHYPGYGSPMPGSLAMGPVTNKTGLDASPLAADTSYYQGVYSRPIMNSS
Transcription factor E2F1 (Homo sapiens), sequence (Q01094 whole entry, looked up): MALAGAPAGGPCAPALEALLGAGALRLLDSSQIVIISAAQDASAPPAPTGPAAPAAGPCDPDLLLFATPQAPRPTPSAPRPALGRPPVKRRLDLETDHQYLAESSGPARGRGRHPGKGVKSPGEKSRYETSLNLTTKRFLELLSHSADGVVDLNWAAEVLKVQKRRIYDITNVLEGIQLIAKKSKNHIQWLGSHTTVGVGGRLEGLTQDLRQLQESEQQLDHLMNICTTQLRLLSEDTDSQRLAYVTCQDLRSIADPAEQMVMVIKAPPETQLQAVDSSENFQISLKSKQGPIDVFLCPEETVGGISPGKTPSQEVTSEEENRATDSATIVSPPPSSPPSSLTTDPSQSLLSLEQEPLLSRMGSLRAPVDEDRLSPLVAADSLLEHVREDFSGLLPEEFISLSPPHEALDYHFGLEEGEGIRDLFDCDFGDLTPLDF
Retinoic acid receptor alpha (Homo sapiens), sequence (P10276 whole entry, looked up): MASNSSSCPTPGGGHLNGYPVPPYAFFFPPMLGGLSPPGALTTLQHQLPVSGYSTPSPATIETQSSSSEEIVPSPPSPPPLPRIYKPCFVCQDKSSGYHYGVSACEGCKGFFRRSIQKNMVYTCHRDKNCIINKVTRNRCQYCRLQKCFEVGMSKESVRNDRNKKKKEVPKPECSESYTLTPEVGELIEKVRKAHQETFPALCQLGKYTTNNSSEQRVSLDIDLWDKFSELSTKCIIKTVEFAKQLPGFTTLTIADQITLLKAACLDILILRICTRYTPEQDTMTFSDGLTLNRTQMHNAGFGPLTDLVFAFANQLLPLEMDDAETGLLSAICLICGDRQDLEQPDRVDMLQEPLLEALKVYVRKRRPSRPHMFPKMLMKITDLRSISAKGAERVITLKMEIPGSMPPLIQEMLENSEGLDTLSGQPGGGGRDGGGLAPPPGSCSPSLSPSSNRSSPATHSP

O=S(=O)(O)c1ccccc1C=Cc1ccc(-c2ccc(C=Cc3ccccc3S(=O)(=O)O)cc2)cc1
active: [8] 39.6 µM | [11] 40.6 µM
inactive: all other assays above

CCCCCCC1(C)CCC(=O)O1 (centres undefined)
active: [5] 44.4 µM
inactive: all other assays above

CCCC(C)CCC(C)=O (centres undefined)
not listed: [20]
inactive: all other assays above

O=C(O)Cc1c(Cl)ccc(Cl)c1Cl
inactive: all assays above

C=CCOCC(O)CCl (centres undefined)
inactive: all assays above

CC(C)C1=CC2=CC[C@@H]3[C@](C)(CCC[C@@]3(C)C(=O)O)[C@H]2CC1
active: [3] 135 µM | [4] 3.7 µM | [5] 31.6 µM | [6] 149 µM | [13] 60.3 µM | [19] 54.1 µM
inactive: all other assays above

CCCCCCCCCCCCCCCC[n+]1ccccc1
active: [1] 0.873 µM | [2] 0.852 µM | [3] 33.4 µM | [4] 8.64 µM | [6] 20.4 µM | [7] 21 µM | [9] 7.8 µM | [16] 9.08 µM | [20] 60.1 µM
inactive: all other assays above
